Measured values: PubChem BioAssay (NCI)
About 83,000 compounds went through this panel and 20% of them were active in at least one assay; those are over-represented in the sample as a whole.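 Single-dose data. Exposure time 48 hours. Values below 10 considered active.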 The source made the active and inactive calls.

Legend:
Test in all cases: NCI-60 one-dose screen, 48 h (100 = growth as untreated, 0 = no growth, -100 = all killed)
Details in all cases: 10 µM unless noted
SK-MEL-2 melanoma = tested on: SK-MEL-2 melanoma
EKVX NSCLC = tested on: EKVX NSCLC
SN12C renal = tested on: SN12C renal
UO-31 renal = tested on: UO-31 renal
TK-10 renal = tested on: TK-10 renal
ACHN renal = tested on: ACHN renal
CAKI-1 renal = tested on: CAKI-1 renal
A498 renal = tested on: A498 renal
CCRF-CEM leukemia = tested on: CCRF-CEM leukemia
MOLT-4 leukemia = tested on: MOLT-4 leukemia

Measured: growth

CN1CCN(CCCOc2cccc3nc(Nc4ccc(F)c(F)c4)ccc23)CC1
inactive: EKVX NSCLC 34% | SN12C renal 24.4% | A498 renal 33.6%
active: SK-MEL-2 melanoma -49.7% | UO-31 renal -54.3% | TK-10 renal -4.13% | ACHN renal -31.4% | CAKI-1 renal -29.1% | CCRF-CEM leukemia -26.9% | MOLT-4 leukemia -38.4%

O=C1/C(=C/c2ccccn2)NC(=S)N1c1ccccc1Cl
inactive: SK-MEL-2 melanoma 119% | EKVX NSCLC 75% | SN12C renal 58.1% | UO-31 renal 36.4% | TK-10 renal 79.9% | ACHN renal 53.3% | CAKI-1 renal 66% | A498 renal 89.5% | MOLT-4 leukemia 33.4%
active: CCRF-CEM leukemia 9.35%

CS(=O)(=O)Nc1cc(-c2ccc3ncc(C#N)c(Nc4ccc(F)c(Cl)c4)c3c2)cnc1Cl
inactive: SN12C renal 18.2% | ACHN renal 10.2%
active: SK-MEL-2 melanoma -59.9% | EKVX NSCLC -3.93% | UO-31 renal -6.94% | TK-10 renal -21.6% | CAKI-1 renal 4.91% | A498 renal -83.6% | CCRF-CEM leukemia 0.41% | MOLT-4 leukemia -22.5%

NC(=O)c1cccc([C@@H]2O[C@H](CO)[C@@H](O)[C@H]2O)c1
active: MOLT-4 leukemia -1.79%
inactive: SK-MEL-2 melanoma 103% | EKVX NSCLC 99% | SN12C renal 94.1% | UO-31 renal 52.1% | TK-10 renal 55.5% | ACHN renal 93.1% | CAKI-1 renal 80.9% | A498 renal 86.6% | CCRF-CEM leukemia 11%

CN1CCN(Cc2ccc(NC(=O)c3cncc(C#Cc4cnc(N)c5ncccc45)c3)cc2C(F)(F)F)CC1
inactive: EKVX NSCLC 33.3% | CCRF-CEM leukemia 19.3% | MOLT-4 leukemia 14.5%
active: SK-MEL-2 melanoma -77.3% | SN12C renal -33.2% | UO-31 renal -92.3% | TK-10 renal -63.8% | ACHN renal -75.6% | CAKI-1 renal -23.9% | A498 renal -27%

O=C1Nc2ccccc2C1(c1c[nH]c2ccccc12)c1c[nH]c2ccccc12
inactive: SK-MEL-2 melanoma 87.7% | EKVX NSCLC 23.3% | UO-31 renal 33.6% | CAKI-1 renal 44% | A498 renal 49.3% | CCRF-CEM leukemia 65% | MOLT-4 leukemia 46.7%
active: SN12C renal 1.17% | TK-10 renal -10.1% | ACHN renal 1.55%

COc1ccc(C#Cc2ccc(=O)oc2-c2cc(OC)c(OC)c(OC)c2)cc1O
inactive: SK-MEL-2 melanoma 61.6% | EKVX NSCLC 79.8% | SN12C renal 58% | UO-31 renal 37.9% | TK-10 renal 81.8% | ACHN renal 62% | CAKI-1 renal 22.8% | A498 renal 56.6% | CCRF-CEM leukemia 18.5% | MOLT-4 leukemia 15.1%

COc1cc(C(=O)n2nc(N3CCOCC3)c3cc(-n4cccc4)ccc32)cc(OC)c1OC
inactive: SK-MEL-2 melanoma 92.1% | EKVX NSCLC 60.6% | SN12C renal 69% | UO-31 renal 32.9% | TK-10 renal 88.4% | ACHN renal 49.8% | CAKI-1 renal 60.6% | CCRF-CEM leukemia 36.4% | MOLT-4 leukemia 33.1%
active: A498 renal 0.812%

C#CC#CC#CC#CC#CC#CC#CC#CCC1OC[C@H](COC(=O)O[C@@H](C(=O)O[C@H]2C[C@@]3(O)[C@@H](OC(=O)c4ccccc4)[C@@H]4[C@]5(OC(C)=O)CO[C@@H]5C[C@H](O)[C@@]4(C)C(=O)[C@H](OC(C)=O)C(=C2C)C3(C)C)[C@@H](NC(=O)c2ccccc2)c2ccccc2)O1 (stereo not given in full)
inactive: SK-MEL-2 melanoma 36.2% | EKVX NSCLC 60.2% | SN12C renal 31.2% | UO-31 renal 95.1% | TK-10 renal 84.9% | ACHN renal 69.8% | CAKI-1 renal 59.5% | CCRF-CEM leukemia 15.1% | MOLT-4 leukemia 28.5%
active: A498 renal -1.18%

CCN1CCN(CC(=O)Nc2ccc(-c3cn4c(n3)sc3cc(Oc5ccnc(C(=O)NC)c5)ccc34)cc2)CC1
inactive: SK-MEL-2 melanoma 42.5% | EKVX NSCLC 100% | SN12C renal 85.9% | UO-31 renal 60.1% | TK-10 renal 89.5% | ACHN renal 73.2% | CAKI-1 renal 67.4% | A498 renal 81.8% | CCRF-CEM leukemia 44.9% | MOLT-4 leukemia 60.6%

Nc1nc(NC(=O)Nc2ccc(C(=O)O)cc2)nn1-c1ccc(S(N)(=O)=O)cc1
inactive: SK-MEL-2 melanoma 110% | EKVX NSCLC 105% | SN12C renal 89.5% | UO-31 renal 80.7% | TK-10 renal 106% | ACHN renal 99.6% | CAKI-1 renal 90.3% | A498 renal 90.6% | CCRF-CEM leukemia 99.4% | MOLT-4 leukemia 93.1%

CCc1ccc(CCC(=O)Nc2ncc(Cc3cc(Cl)ccc3Cl)s2)o1
inactive: SK-MEL-2 melanoma 45.5% | EKVX NSCLC 42.9% | SN12C renal 31.9% | UO-31 renal 33.4% | TK-10 renal 51% | ACHN renal 33.9% | CAKI-1 renal 23.9% | CCRF-CEM leukemia 10.4% | MOLT-4 leukemia 14.7%
active: A498 renal -0.625%

C[C@]1(O)CC(=O)[C@]2(O)C3=C(C=C[C@]2(O)C1)C(=O)c1c(O)cccc1C3=O
active: SN12C renal 3.18% | UO-31 renal -96.6% | TK-10 renal -82.8% | ACHN renal -100% | CAKI-1 renal -59.8% | CCRF-CEM leukemia 0.446% | MOLT-4 leukemia -12.8%
inactive: SK-MEL-2 melanoma 89.7% | EKVX NSCLC 73.8% | A498 renal 117%

O=C(Cc1ccccc1)Nc1cccc(N=Cc2ccccc2O)c1
inactive: SK-MEL-2 melanoma 116% | EKVX NSCLC 104% | SN12C renal 96.6% | UO-31 renal 77.6% | TK-10 renal 103% | ACHN renal 110% | CAKI-1 renal 80.8% | A498 renal 115% | CCRF-CEM leukemia 106% | MOLT-4 leukemia 101%

O=C(CI)NC(=O)NC(=O)NCc1ccccc1
inactive: SK-MEL-2 melanoma 69.4% | EKVX NSCLC 93.6% | SN12C renal 33% | TK-10 renal 74.7% | A498 renal 91.2%
active: UO-31 renal -20.6% | ACHN renal -45.5% | CAKI-1 renal 5.31% | CCRF-CEM leukemia -23.8% | MOLT-4 leukemia -24.5%

O=C1Nc2ccccc2/C1=C\c1c[nH]c2ccc(Br)cc12
inactive: SK-MEL-2 melanoma 66.8% | EKVX NSCLC 79.5% | SN12C renal 84.9% | UO-31 renal 46% | TK-10 renal 75.3% | ACHN renal 53.6% | CAKI-1 renal 55% | A498 renal 108% | CCRF-CEM leukemia 66.1% | MOLT-4 leukemia 62.1%

C#COc1cccc(Nc2ncnc3cc(NC(=O)[C@@H](C)Cl)ccc23)c1
inactive: SK-MEL-2 melanoma 27.4% [6.25 µM] | EKVX NSCLC 36.7% [6.25 µM] | SN12C renal 22% [6.25 µM] | UO-31 renal 29.2% [6.25 µM] | TK-10 renal 10.6% [6.25 µM] | ACHN renal 20.8% [6.25 µM] | CAKI-1 renal 19.4% [6.25 µM] | A498 renal 11.8% [6.25 µM] | MOLT-4 leukemia 11.4% [6.25 µM]
active: CCRF-CEM leukemia 3.09% [6.25 µM]

O=C(NC(Cc1nnc2n(Cc3ccccc3)c(=O)c3c4c(sc3n12)CCCC4)c1ccccc1)c1ccccc1 (stereo not given)
inactive: SK-MEL-2 melanoma 108% | EKVX NSCLC 99.3% | SN12C renal 119% | UO-31 renal 65% | TK-10 renal 119% | ACHN renal 127% | CAKI-1 renal 101% | A498 renal 109% | CCRF-CEM leukemia 61.9% | MOLT-4 leukemia 61.2%

COc1ccc(/C=C/c2ccc3ccccc3n2)c(OC)c1
inactive: SK-MEL-2 melanoma 48.3% | EKVX NSCLC 79.3% | SN12C renal 80.1% | UO-31 renal 65.4% | TK-10 renal 111% | ACHN renal 87% | CAKI-1 renal 73.6% | A498 renal 59.5% | CCRF-CEM leukemia 49% | MOLT-4 leukemia 58.3%

CN(CCCNC(=O)CCOCCOCCOCCNC(=O)Cc1ccc2ccc3cccc4ccc1c2c34)CCCNc1cc(-c2ccc3ccccc3c2)nc2ccccc12
active: SK-MEL-2 melanoma -70.4% | EKVX NSCLC -65.8% | SN12C renal -75.3% | UO-31 renal -73.4% | TK-10 renal -84.2% | ACHN renal -78.8% | CAKI-1 renal -82.4% | A498 renal -86.6% | CCRF-CEM leukemia -78.6% | MOLT-4 leukemia -83.7%

COc1ccc(C(=O)/C=C/c2ccc(N3CCCCC3)cc2)cc1OC
inactive: SK-MEL-2 melanoma 103% | EKVX NSCLC 92.8% | SN12C renal 90.5% | UO-31 renal 73.4% | TK-10 renal 110% | ACHN renal 100% | CAKI-1 renal 90.4% | A498 renal 87.2% | CCRF-CEM leukemia 81.5% | MOLT-4 leukemia 88.7%

CCOc1c(OC)cc2c(c1O)C(=O)N[C@@H]1[C@@H](O)[C@@H](O)[C@H](O)C[C@@H]21
inactive: SK-MEL-2 melanoma 106% | EKVX NSCLC 98% | SN12C renal 104% | UO-31 renal 92.9% | TK-10 renal 93.9% | ACHN renal 103% | CAKI-1 renal 91.3% | A498 renal 99.5% | CCRF-CEM leukemia 103% | MOLT-4 leukemia 92.4%

COc1cccc(-c2cc(-c3cccc(Cl)c3)c(C#N)c(=O)[nH]2)c1
inactive: SK-MEL-2 melanoma 60.8% | EKVX NSCLC 90.4% | SN12C renal 85.2% | UO-31 renal 71.5% | TK-10 renal 95.9% | ACHN renal 94.2% | CAKI-1 renal 64.9% | A498 renal 45.8% | CCRF-CEM leukemia 28.2% | MOLT-4 leukemia 64.8%

Cc1ccc(C(=O)Nc2cccc(C#Cc3cccc4[nH]nc(N)c34)c2)cc1C(F)(F)F
inactive: SK-MEL-2 melanoma 29.2% | EKVX NSCLC 92.4% | SN12C renal 65.2% | UO-31 renal 36.7% | TK-10 renal 86.6% | ACHN renal 44.7% | CAKI-1 renal 120% | A498 renal 81.2% | CCRF-CEM leukemia 52.9% | MOLT-4 leukemia 45%

CC(C)=CCNc1ncnc2c1ncn2C1OC(CO)C(O)C1O (stereo not given)
active: SK-MEL-2 melanoma -33.2% [1 mM] | SN12C renal -2.66% [1 mM] | UO-31 renal -72.4% [1 mM] | TK-10 renal -10.5% [1 mM] | ACHN renal 2.42% [1 mM] | CAKI-1 renal -36.9% [1 mM] | A498 renal -54.2% [1 mM] | CCRF-CEM leukemia -56.6% [1 mM] | MOLT-4 leukemia -26.6% [1 mM]
inactive: EKVX NSCLC 41.1% [1 mM]

C=CC(=O)Nc1ccc(Oc2nccc(Nc3nnc(-c4ccc(C)cc4)s3)n2)cc1
inactive: SK-MEL-2 melanoma 79.4% | EKVX NSCLC 103% | SN12C renal 84% | UO-31 renal 55.7% | TK-10 renal 135% | ACHN renal 68.5% | CAKI-1 renal 41.1% | A498 renal 83.3% | CCRF-CEM leukemia 50.5% | MOLT-4 leukemia 68.6%
